PubChem BioAssay AID1159580 (chemical genetic matrix, 2015)
Screen size: about 5,500 compounds; about 2,000 (36%) were called active. Inconclusive results (about 18%) are left out. Rule as the data show it: active = normalized growth mostly below about 0.91 (no sharp cut-off); inconclusive = no clear call, values can overlap the other calls; inactive = mostly above about 0.92. Some of the results follow.

Experiment: chemical genetic growth profiling, strain panel (AID 1159580);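 also: tested at 20 µM; growth read once vehicle control cultures reached saturation at 30 °C; 1 = growth at the plate median or of vehicle wells; lower values mean less growth of the strain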
Conditions: S. cerevisiae deletion strains, growth OD
[1] = locus YBR229C, strain ROT2, active compounds read low
[2] = locus YDL101C, strain DUN1, active compounds read low
[3] = locus YDL134C, strain PPH21, active compounds read low
[4] = locus YDR150W, strain NUM1, active compounds read low
[5] = locus YEL061C, strain CIN8, active compounds read low
[6] = locus YGR078C, strain PAC10, active compounds read low
[7] = locus YHR030C, strain SLT2, active compounds read low
[8] = locus YHR087W, strain rtc3, active compounds read low
[9] = locus YJR043C, strain POL32, active compounds read low
[10] = locus YJR075W, strain HOC1, active compounds read low
[11] = locus YLR039C, strain RIC1, active compounds read low
[12] = locus YLR058C, strain SHM2 (second series), active compounds read low
[13] = locus YLR085C, strain ARP6, active compounds read low
[14] = locus YLR262C, strain YPT6, active compounds read low
[15] = locus YML094W, strain GIM5, active compounds read low
[16] = locus YMR219W, strain ESC1, active compounds read low
[17] = locus YMR263W, strain SAP30, active compounds read low
[18] = locus YNL153C, strain GIM3, active compounds read low
[19] = locus YNL298W, strain CLA4 (second series), active compounds read low
[20] = locus YNL322C, strain KRE1, active compounds read low
[21] = locus YNR030W, strain Alg12, active compounds read low
[22] = locus YPL055C, strain LGE1, active compounds read low
[23] = locus YPL241C, strain CIN2, active compounds read low
[24] = locus YPR135W, strain CTF4, active compounds read low

Measured: normalized growth

c1ccc(-c2cc3c(ccc4nonc43)nn2)cc1
active: [7] 0.604 | [9] 0.76 | [22] 0.82
inactive: [1] 0.957 | [2] 0.933 | [3] 0.991 | [4] 0.922 | [5] 0.947 | [6] 0.973 | [8] 0.971 | [10] 0.97 | [11] 0.96 | [12] 0.977 | [13] 0.878 | [14] 0.988 | [15] 0.935 | [16] 0.981 | [17] 0.923 | [18] 0.955 | [19] 0.945 | [20] 0.988 | [21] 0.905 | locus YOL006C, strain TOP1, active compounds read low 0.734 | [23] 0.89 | [24] 0.764

c1ccc(-c2cc3c(nn2)CCc2nonc2-3)cc1
inactive: locus YAL013W, strain DEP1, active compounds read low 0.979 | [1] 0.984 | [2] 0.992 | [3] 0.985 | [4] 1.01 | [5] 0.985 | [6] 0.992 | [7] 0.784 | [8] 1.01 | locus YJL187C, strain SWE1, active compounds read low 0.975 | [9] 0.984 | [10] 0.966 | [11] 1.04 | [12] 0.978 | [13] 0.886 | [14] 1.02 | [15] 1.04 | [16] 0.985 | [17] 0.958 | [18] 0.99 | [19] 0.965 | [20] 0.987 | [21] 0.986 | [22] 1.09 | [23] 0.988 | [24] 0.988
